# This is part of a sample that, as a whole, favours compounds with a hit. Of some 79,000 tested, about 15% had one in any assay. Unmarked numbers belong to inactive results. Activity calls are given as the source filed them. No stated cut-off is given here; in the data, active means growth inhibition above about 70%; inactive means the rest.
# Experiments:
# [1] = NCI Yeast Anticancer Drug Screen. Data for the rad52 strain (AID 147);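 further: 0% = growth of vehicle-treated control cultures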; details: S. cerevisiae rad52 mutant growth inhibition, stronger effect = higher value
# Method in brief: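 Measured: yeast growth inhibition. System: strain with a defined DNA damage repair alteration. Reference: vehicle-treated control cultures.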
# [2] = NCI Yeast Anticancer Drug Screen. Data for the wt1 strain (AID 149);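 further: 0% = growth of vehicle-treated wt1 cultures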; details: S. cerevisiae wt1 strain (SPY 50644) growth inhibition, stronger effect = higher value
# Method in brief: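 Using yeast strain wt1, compound-induced growth inhibition was determined against vehicle-treated cultures.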
# [3] = NCI Yeast Anticancer Drug Screen. Data for the rad50EPP+ strain (AID 151);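 further: 0% = growth of vehicle-treated control cultures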; details: S. cerevisiae rad50 mutant strain, stronger effect = higher value
# Method in brief: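 One strain with a rad50 alteration (rad50EPP+) was compound-treated, its growth then compared to that of vehicle controls.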
# [4] = NCI Yeast Anticancer Drug Screen. Data for the rad50 strain (AID 155);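 further: 0% = growth of vehicle-only cultures of the same strain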; details: S. cerevisiae rad50 strain growth inhibition, stronger effect = higher value
# Method in brief: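 Relative growth inhibition (compound vs vehicle) was measured in yeast with a defined repair-gene alteration.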
# [5] = NCI Yeast Anticancer Drug Screen. Data for the mec2-1 strain (AID 157); details: S. cerevisiae mec2-1 strain, stronger effect = higher value
# Method in brief: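 Test agents were screened against the mec2-1 yeast strain, with defined DNA repair or cell cycle alteration. Growth was scored as inhibition against vehicle-only controls.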
# [6] = NCI Yeast Anticancer Drug Screen. Data for the rad14 strain (AID 159);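 further: 0% = growth of vehicle-treated control cultures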; details: S. cerevisiae rad14 strain growth inhibition, stronger effect = higher value
# Method in brief: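 Screen for anticancer potential: a yeast strain altered in DNA damage repair is grown with compound, and reduced growth is quantified against vehicle controls.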
# [7] = NCI Yeast Anticancer Drug Screen. Data for the sgs1 mgt1 strain (AID 161);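 further: 0% = growth of cultures given vehicle only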; details: S. cerevisiae sgs1 mgt1 strain, stronger effect = higher value
# Method in brief: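 Mutant yeast exposed to compound; growth scored against vehicle-only wells.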
# [8] = NCI Yeast Anticancer Drug Screen. Data for the CLN2oe strain (AID 163);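 further: 0% = growth of vehicle-only control cultures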; details: S. cerevisiae CLN2oe strain, stronger effect = higher value
# Method in brief: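 Here, growth inhibition in a cell-cycle-altered yeast strain after compound exposure was quantified against vehicle control growth.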
# [9] = NCI Yeast Anticancer Drug Screen. Data for the cln2 rad14 strain (AID 165);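 further: 0% = growth equal to vehicle treated cultures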; details: S. cerevisiae cln2 rad14 strain, stronger effect = higher value
# Method in brief: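 Growth of compound-exposed yeast (cln2 rad14 genotype) measured and expressed as inhibition relative to vehicle.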
# [10] = NCI Yeast Anticancer Drug Screen. Data for the bub3 strain (AID 167); details: S. cerevisiae bub3 mutant strain, stronger effect = higher value
# Method in brief: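 Screening used yeast with an engineered genetic alteration affecting cell cycle control. Compound-exposed cultures were compared with vehicle cultures, and reduced growth was taken as inhibition.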
# [11] = NCI Yeast Anticancer Drug Screen. Data for the wt2 strain (AID 169);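 further: 0% = growth of vehicle-treated yeast cultures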; details: S. cerevisiae wt2 strain growth inhibition, stronger effect = higher value
# Method in brief: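 Genetically defined yeast strains from a DNA-repair/cell-cycle panel were used. Compound-exposed yeast growth was measured, and the inhibition was calculated relative to vehicle treatment.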
# [12] = NCI Yeast Anticancer Drug Screen. Data for the mlh1 strain (AID 171);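 further: 0% = growth of vehicle-treated control cultures of the same strain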; details: S. cerevisiae mlh1 strain growth inhibition, stronger effect = higher value
# Method in brief: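 Here the genetically defined yeast mutant is grown with each compound, and the extent to which its growth falls below that of vehicle-exposed cells is reported.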
# [13] = NCI Yeast Anticancer Drug Screen. Data for the sgs1 strain (AID 173);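 further: 0% = growth of vehicle-only control cultures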; details: S. cerevisiae sgs1 mutant, stronger effect = higher value
# Method in brief: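 Relative growth inhibition, referenced to vehicle, was determined in a yeast strain with a defined alteration affecting DNA damage repair or cell cycle control after compound exposure.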
# [14] = NCI Yeast Anticancer Drug Screen. Data for the rad18 strain (AID 177); details: S. cerevisiae rad18 mutant growth inhibition, stronger effect = higher value
# Method in brief: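 Screen uses a yeast strain with a defined lesion in DNA damage repair; compound effect is read as loss of growth compared to untreated vehicle cultures.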
# [15] = NCI Yeast Anticancer Drug Screen. Data for the mlh1 rad18 strain (AID 175); details: S. cerevisiae mlh1 rad18 strain growth inhibition, stronger effect = higher value
# Method in brief: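 In this whole-cell yeast screen, a strain with altered DNA damage repair is challenged with compound, and its growth is measured against matched vehicle-treated controls.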
# [16] = at 5.0 µM (retest, dose inferred, filed as 0.5)
# [17] = at 50.0 µM (retest, dose inferred, filed as 5.0)
smiles,measurement,setting,value
CNc1nc(C)nc2c1cnn2-c1ccc([N+](=O)[O-])cc1,growth inhibition,[1]; at 1.2 µM,-1%
same,growth inhibition,[1]; at 3.7 µM,-6%
same,growth inhibition,[1]; at 11.0 µM,10%
same,growth inhibition,[1]; at 33.0 µM,26%
same,growth inhibition,[1]; at 100.0 µM,41%
same,growth inhibition,[2]; at 1.2 µM,3%
same,growth inhibition,[2]; at 3.7 µM,1%
same,growth inhibition,[2]; at 11.0 µM,13%
same,growth inhibition,[2]; at 33.0 µM,12%
same,growth inhibition,[2]; at 100.0 µM,15%
same,growth inhibition,[3]; at 1.2 µM,11%
same,growth inhibition,[3]; at 3.7 µM,17%
same,growth inhibition,[3]; at 11.0 µM,42%
same,growth inhibition,[3]; at 33.0 µM,63%
same,growth inhibition,[3]; at 100.0 µM,69%
same,growth inhibition,[4]; at 1.2 µM,-2%
same,growth inhibition,[4]; at 3.7 µM,-5%
same,growth inhibition,[4]; [16],1%
same,growth inhibition,[4]; at 11.0 µM,16%
same,growth inhibition,[4]; at 33.0 µM,68%
same,growth inhibition,[4]; [17],76% (active)
same,growth inhibition,[4]; at 50.0 µM,79.2% (active)
same,growth inhibition,[4]; at 100.0 µM,88% (active)
same,growth inhibition,[5]; at 1.2 µM,0%
same,growth inhibition,[5]; at 3.7 µM,0%
same,growth inhibition,[5]; [16],-2%
same,growth inhibition,[5]; at 11.0 µM,2%
same,growth inhibition,[5]; at 33.0 µM,-1%
same,growth inhibition,[5]; [17],31%
same,growth inhibition,[5]; at 50.0 µM,-1.35%
same,growth inhibition,[5]; at 100.0 µM,-2%
same,growth inhibition,[6]; at 1.2 µM,11%
same,growth inhibition,[6]; at 3.7 µM,2%
same,growth inhibition,[6]; at 11.0 µM,22%
same,growth inhibition,[6]; at 33.0 µM,24%
same,growth inhibition,[6]; at 100.0 µM,25%
same,growth inhibition,[7]; [16],2%
same,growth inhibition,[7]; [17],83% (active)
same,growth inhibition,[7]; at 50.0 µM,69.7%
same,growth inhibition,[8]; at 1.2 µM,-6%
same,growth inhibition,[8]; at 3.7 µM,-5%
same,growth inhibition,[8]; at 11.0 µM,-5%
same,growth inhibition,[8]; at 33.0 µM,-6%
same,growth inhibition,[8]; at 100.0 µM,-8%
same,growth inhibition,[9]; [16],-4%
same,growth inhibition,[9]; [17],30%
same,growth inhibition,[9]; at 50.0 µM,2%
same,growth inhibition,[10]; at 1.2 µM,-5%
same,growth inhibition,[10]; at 3.7 µM,-2%
same,growth inhibition,[10]; [16],-2%
same,growth inhibition,[10]; at 11.0 µM,-12%
same,growth inhibition,[10]; at 33.0 µM,-12%
same,growth inhibition,[10]; [17],2%
same,growth inhibition,[10]; at 50.0 µM,-13.3%
same,growth inhibition,[10]; at 100.0 µM,-14%
same,growth inhibition,[11]; at 1.2 µM,-4%
same,growth inhibition,[11]; at 3.7 µM,9%
same,growth inhibition,[11]; at 11.0 µM,13%
same,growth inhibition,[11]; at 33.0 µM,24%
same,growth inhibition,[11]; at 100.0 µM,16%
same,growth inhibition,[12]; at 1.2 µM,-5%
same,growth inhibition,[12]; at 3.7 µM,-1%
same,growth inhibition,[12]; at 11.0 µM,0%
same,growth inhibition,[12]; at 33.0 µM,-1%
same,growth inhibition,[12]; at 100.0 µM,-1%
same,growth inhibition,[13]; at 1.2 µM,5%
same,growth inhibition,[13]; at 3.7 µM,4%
same,growth inhibition,[13]; at 11.0 µM,44%
same,growth inhibition,[13]; at 33.0 µM,69%
same,growth inhibition,[13]; at 100.0 µM,80% (active)
same,growth inhibition,[14]; at 1.2 µM,-1%
same,growth inhibition,[14]; at 3.7 µM,16%
same,growth inhibition,[14]; at 11.0 µM,49%
same,growth inhibition,[14]; at 33.0 µM,89% (active)
same,growth inhibition,[14]; at 100.0 µM,92% (active)
O=S(=O)(N/N=C/c1cccc(Cl)c1)c1ccccc1,growth inhibition,[1]; at 1.2 µM,-4%
same,growth inhibition,[1]; at 3.7 µM,-3%
same,growth inhibition,[1]; at 11.0 µM,8%
same,growth inhibition,[1]; at 33.0 µM,88% (active)
same,growth inhibition,[1]; at 100.0 µM,99% (active)
same,growth inhibition,[2]; at 1.2 µM,0%
same,growth inhibition,[2]; at 3.7 µM,4%
same,growth inhibition,[2]; at 11.0 µM,3%
same,growth inhibition,[2]; at 33.0 µM,65%
same,growth inhibition,[2]; at 100.0 µM,99% (active)
same,growth inhibition,[3]; at 1.2 µM,4%
same,growth inhibition,[3]; at 3.7 µM,8%
same,growth inhibition,[3]; at 11.0 µM,18%
same,growth inhibition,[3]; at 33.0 µM,18%
same,growth inhibition,[3]; at 100.0 µM,25%
same,growth inhibition,[4]; at 1.2 µM,-1%
same,growth inhibition,[4]; at 3.7 µM,-1%
same,growth inhibition,[4]; [16],-14%
same,growth inhibition,[4]; at 11.0 µM,7%
same,growth inhibition,[4]; at 33.0 µM,87% (active)
same,growth inhibition,[4]; [17],92% (active)
same,growth inhibition,[4]; at 50.0 µM,89.9% (active)
same,growth inhibition,[4]; at 100.0 µM,98% (active)
same,growth inhibition,[5]; at 1.2 µM,-3%
same,growth inhibition,[5]; at 3.7 µM,4%
same,growth inhibition,[5]; [16],-18%
same,growth inhibition,[5]; at 11.0 µM,13%
same,growth inhibition,[5]; at 33.0 µM,54%
same,growth inhibition,[5]; [17],66%
same,growth inhibition,[5]; at 50.0 µM,55.5%
same,growth inhibition,[5]; at 100.0 µM,91% (active)
same,growth inhibition,[6]; at 1.2 µM,-7%
same,growth inhibition,[6]; at 3.7 µM,-6%
same,growth inhibition,[6]; at 11.0 µM,-1%
same,growth inhibition,[6]; at 33.0 µM,73% (active)
same,growth inhibition,[6]; at 100.0 µM,99% (active)
same,growth inhibition,[7]; [16],-1%
same,growth inhibition,[7]; [17],86% (active)
same,growth inhibition,[7]; at 50.0 µM,63.7%
same,growth inhibition,[8]; at 1.2 µM,-10%
same,growth inhibition,[8]; at 3.7 µM,-7%
same,growth inhibition,[8]; at 11.0 µM,27%
same,growth inhibition,[8]; at 33.0 µM,84% (active)
same,growth inhibition,[8]; at 100.0 µM,82% (active)
same,growth inhibition,[9]; [16],20%
same,growth inhibition,[9]; [17],89% (active)
same,growth inhibition,[9]; at 50.0 µM,67.4%
same,growth inhibition,[10]; at 1.2 µM,1%
same,growth inhibition,[10]; at 3.7 µM,1%
same,growth inhibition,[10]; [16],-12%
same,growth inhibition,[10]; at 11.0 µM,11%
same,growth inhibition,[10]; at 33.0 µM,79% (active)
same,growth inhibition,[10]; [17],88% (active)
same,growth inhibition,[10]; at 50.0 µM,63.3%
same,growth inhibition,[10]; at 100.0 µM,98% (active)
same,growth inhibition,[11]; at 1.2 µM,-4%
same,growth inhibition,[11]; at 3.7 µM,-4%
same,growth inhibition,[11]; at 11.0 µM,0%
same,growth inhibition,[11]; at 33.0 µM,86% (active)
same,growth inhibition,[11]; at 100.0 µM,99% (active)
same,growth inhibition,[12]; at 1.2 µM,-3%
same,growth inhibition,[12]; at 3.7 µM,0%
same,growth inhibition,[12]; at 11.0 µM,11%
same,growth inhibition,[12]; at 33.0 µM,83% (active)
same,growth inhibition,[12]; at 100.0 µM,99% (active)
same,growth inhibition,[13]; at 1.2 µM,1%
same,growth inhibition,[13]; at 3.7 µM,4%
same,growth inhibition,[13]; at 11.0 µM,18%
same,growth inhibition,[13]; at 33.0 µM,77% (active)
same,growth inhibition,[13]; at 100.0 µM,99% (active)
same,growth inhibition,[15]; [16],57%
same,growth inhibition,[15]; [17],95% (active)
same,growth inhibition,[15]; at 50.0 µM,96.8% (active)
same,growth inhibition,[14]; at 1.2 µM,-3%
same,growth inhibition,[14]; at 3.7 µM,1%
same,growth inhibition,[14]; at 11.0 µM,29%
same,growth inhibition,[14]; at 33.0 µM,86% (active)
same,growth inhibition,[14]; at 100.0 µM,99% (active)
